Assay results reported in the supplement of paper PMC10849652.
The full data set covers some 7,900 targets. This sample favours those with a hit. About 0.6% of all pairs of compound and target were hits.

Assays:
Assay in all cases: log2 fold change, soluble protein after heating vs DMSO (PISA); higher = thermal stabilisation; K562 cells, 10 uM, 30 min; active = over 0.2 and 3.5 SD of the protein, either way, in both replicates (recomputed)
[1] = compound: C1=CC=C(C=C1)[C@H](COC2=CC3=C(C=C2)NC(=O)N3)NC(=O)C4=CC=CN(C4=O)CC5=CC(=C(C=C5)F)F
Procedure, shortened: (§1)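 K562 cells at 2×10^6 cells/mL were treated with 10 μM compound for 30 min. Aliquots were heated for 3 min across 48°C-58°C, pooled, and extracted in PBS with 0.5% NP-40 at 4°C; soluble protein was the supernatant after 21,000xg for 90 min. Soluble protein was quantified by TMTpro 16plex LC-MS/MS with channel sums equalised, and reported as log2 fold change in thermal stability against DMSO controls, with values from duplicates.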

[2] = compound: CC1=C(SC2=C1C(=N[C@H](C3=NN=C(N32)C)CC(=O)N)C4=CC=C(C=C4)Cl)C
Procedure, shortened: as §1

[3] = compound: CC1=C2C(=CC=C1)N=C(N(C2=O)C3=CC=CC=C3C)CN4C=NC5=C(N=CN=C54)N
Procedure, shortened: as §1

[4] = compound: Cc1sc2c(c1C)C(c1ccc(Cl)cc1)=N[C@@H](CC(=O)OC(C)(C)C)c1nnc(C)n1-2
Procedure, shortened: as §1

[5] = compound: c1ccc([C@@H]2C[C@H]2NC2CCNCC2)cc1
Procedure, shortened: as §1

Measured: log2 fold change

MRFAP1 (UniProt Q9Y605)
Sequence of UniProt Q9Y605 (Q9Y605 whole entry, looked up): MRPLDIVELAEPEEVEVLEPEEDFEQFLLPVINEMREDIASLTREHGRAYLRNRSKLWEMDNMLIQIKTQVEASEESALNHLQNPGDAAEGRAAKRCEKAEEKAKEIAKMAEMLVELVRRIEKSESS
inactive: [1] 0.009 | [2] 0.109 | [3] -0.043 | [4] 0.031 | [5] -0.017

MRPS33 (UniProt Q9Y291)
inactive: [1] 0.005 | [2] -0.057 | [3] -0.114 | [4] 0.098 | [5] -0.002

MRPS18B (UniProt Q9Y676)
inactive: [1] -0.055 | [2] -0.113 | [3] -0.041 | [4] 0.127 | [5] -0.078

NFATC2 (UniProt Q13469)
Sequence of UniProt Q13469 (Q13469 whole entry, looked up): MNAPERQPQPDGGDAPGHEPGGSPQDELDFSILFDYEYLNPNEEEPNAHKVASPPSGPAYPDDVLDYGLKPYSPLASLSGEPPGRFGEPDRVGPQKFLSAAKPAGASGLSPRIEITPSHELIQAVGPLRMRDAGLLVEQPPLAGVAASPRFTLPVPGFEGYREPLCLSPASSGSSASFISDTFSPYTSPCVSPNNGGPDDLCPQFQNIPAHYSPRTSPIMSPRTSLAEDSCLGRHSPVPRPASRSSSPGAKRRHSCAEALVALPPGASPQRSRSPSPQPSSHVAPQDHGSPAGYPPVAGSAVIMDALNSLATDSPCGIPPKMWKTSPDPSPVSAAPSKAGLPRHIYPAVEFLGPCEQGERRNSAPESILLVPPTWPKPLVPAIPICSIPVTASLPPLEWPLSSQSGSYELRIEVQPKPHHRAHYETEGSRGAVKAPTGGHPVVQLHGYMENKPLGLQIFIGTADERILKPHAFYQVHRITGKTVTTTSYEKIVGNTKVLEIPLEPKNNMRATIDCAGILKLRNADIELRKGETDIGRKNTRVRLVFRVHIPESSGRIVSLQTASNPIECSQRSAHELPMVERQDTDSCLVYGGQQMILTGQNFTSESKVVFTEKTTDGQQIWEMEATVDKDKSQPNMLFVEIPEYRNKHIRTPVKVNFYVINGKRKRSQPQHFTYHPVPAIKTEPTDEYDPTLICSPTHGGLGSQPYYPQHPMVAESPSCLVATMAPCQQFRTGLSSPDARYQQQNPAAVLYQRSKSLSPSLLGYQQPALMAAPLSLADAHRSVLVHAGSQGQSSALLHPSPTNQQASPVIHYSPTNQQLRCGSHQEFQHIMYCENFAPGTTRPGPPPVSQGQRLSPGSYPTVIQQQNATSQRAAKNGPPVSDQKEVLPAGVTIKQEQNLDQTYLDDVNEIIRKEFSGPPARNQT
inactive: [1] -0.063 | [2] 0.097 | [3] 0.077 | [4] 0.023 | [5] 0.021

NFE2 (UniProt Q16621)
Sequence of UniProt Q16621 (Q16621 whole entry, looked up): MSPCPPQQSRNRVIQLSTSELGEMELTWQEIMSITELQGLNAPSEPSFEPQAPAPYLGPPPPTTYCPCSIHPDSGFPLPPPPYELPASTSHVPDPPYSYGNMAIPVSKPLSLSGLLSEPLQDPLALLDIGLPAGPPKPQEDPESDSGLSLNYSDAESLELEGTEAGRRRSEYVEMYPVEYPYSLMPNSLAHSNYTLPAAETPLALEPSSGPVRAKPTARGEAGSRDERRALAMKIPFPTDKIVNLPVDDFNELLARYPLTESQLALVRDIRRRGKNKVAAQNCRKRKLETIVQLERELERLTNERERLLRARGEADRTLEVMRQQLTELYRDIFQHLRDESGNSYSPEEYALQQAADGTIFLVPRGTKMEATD
inactive: [1] 0.054 | [2] -0.004 | [3] 0.12 | [4] 0.087 | [5] 0.145

MTFR1L (UniProt Q9H019)
Sequence of UniProt Q9H019 (Q9H019 whole entry, looked up): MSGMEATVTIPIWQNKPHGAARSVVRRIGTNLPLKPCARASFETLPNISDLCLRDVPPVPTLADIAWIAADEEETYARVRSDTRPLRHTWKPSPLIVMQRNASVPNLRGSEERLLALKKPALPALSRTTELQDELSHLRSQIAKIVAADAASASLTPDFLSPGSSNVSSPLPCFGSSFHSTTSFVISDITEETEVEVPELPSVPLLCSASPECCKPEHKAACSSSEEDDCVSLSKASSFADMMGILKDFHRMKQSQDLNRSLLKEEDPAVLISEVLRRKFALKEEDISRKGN
inactive: [1] -0.036 | [2] -0.009 | [3] 0.066 | [4] 0.048 | [5] 0.028

NDUFA9 (UniProt Q16795)
Sequence of UniProt Q16795 (Q16795 whole entry, looked up): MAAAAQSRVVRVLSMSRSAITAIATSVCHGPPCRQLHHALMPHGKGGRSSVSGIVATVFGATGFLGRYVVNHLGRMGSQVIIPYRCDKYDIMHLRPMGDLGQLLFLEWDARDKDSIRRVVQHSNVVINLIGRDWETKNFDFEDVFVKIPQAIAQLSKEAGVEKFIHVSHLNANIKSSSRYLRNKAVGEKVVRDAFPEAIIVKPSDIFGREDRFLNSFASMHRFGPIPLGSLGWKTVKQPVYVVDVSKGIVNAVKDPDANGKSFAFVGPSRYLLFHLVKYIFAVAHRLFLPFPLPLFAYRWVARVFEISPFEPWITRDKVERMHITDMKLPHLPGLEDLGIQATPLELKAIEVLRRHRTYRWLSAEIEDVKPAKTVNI
inactive: [1] -0.005 | [2] 0.075 | [3] 0.078 | [4] -0.014 | [5] -0.054

MYH11 isoform 2 (UniProt P35749)
inactive: [1] 0.011 | [2] 0.024 | [3] -0.071 | [4] -0.026 | [5] -0.036

NISCH (UniProt Q9Y2I1)
Sequence of UniProt Q9Y2I1 (Q9Y2I1 whole entry, looked up): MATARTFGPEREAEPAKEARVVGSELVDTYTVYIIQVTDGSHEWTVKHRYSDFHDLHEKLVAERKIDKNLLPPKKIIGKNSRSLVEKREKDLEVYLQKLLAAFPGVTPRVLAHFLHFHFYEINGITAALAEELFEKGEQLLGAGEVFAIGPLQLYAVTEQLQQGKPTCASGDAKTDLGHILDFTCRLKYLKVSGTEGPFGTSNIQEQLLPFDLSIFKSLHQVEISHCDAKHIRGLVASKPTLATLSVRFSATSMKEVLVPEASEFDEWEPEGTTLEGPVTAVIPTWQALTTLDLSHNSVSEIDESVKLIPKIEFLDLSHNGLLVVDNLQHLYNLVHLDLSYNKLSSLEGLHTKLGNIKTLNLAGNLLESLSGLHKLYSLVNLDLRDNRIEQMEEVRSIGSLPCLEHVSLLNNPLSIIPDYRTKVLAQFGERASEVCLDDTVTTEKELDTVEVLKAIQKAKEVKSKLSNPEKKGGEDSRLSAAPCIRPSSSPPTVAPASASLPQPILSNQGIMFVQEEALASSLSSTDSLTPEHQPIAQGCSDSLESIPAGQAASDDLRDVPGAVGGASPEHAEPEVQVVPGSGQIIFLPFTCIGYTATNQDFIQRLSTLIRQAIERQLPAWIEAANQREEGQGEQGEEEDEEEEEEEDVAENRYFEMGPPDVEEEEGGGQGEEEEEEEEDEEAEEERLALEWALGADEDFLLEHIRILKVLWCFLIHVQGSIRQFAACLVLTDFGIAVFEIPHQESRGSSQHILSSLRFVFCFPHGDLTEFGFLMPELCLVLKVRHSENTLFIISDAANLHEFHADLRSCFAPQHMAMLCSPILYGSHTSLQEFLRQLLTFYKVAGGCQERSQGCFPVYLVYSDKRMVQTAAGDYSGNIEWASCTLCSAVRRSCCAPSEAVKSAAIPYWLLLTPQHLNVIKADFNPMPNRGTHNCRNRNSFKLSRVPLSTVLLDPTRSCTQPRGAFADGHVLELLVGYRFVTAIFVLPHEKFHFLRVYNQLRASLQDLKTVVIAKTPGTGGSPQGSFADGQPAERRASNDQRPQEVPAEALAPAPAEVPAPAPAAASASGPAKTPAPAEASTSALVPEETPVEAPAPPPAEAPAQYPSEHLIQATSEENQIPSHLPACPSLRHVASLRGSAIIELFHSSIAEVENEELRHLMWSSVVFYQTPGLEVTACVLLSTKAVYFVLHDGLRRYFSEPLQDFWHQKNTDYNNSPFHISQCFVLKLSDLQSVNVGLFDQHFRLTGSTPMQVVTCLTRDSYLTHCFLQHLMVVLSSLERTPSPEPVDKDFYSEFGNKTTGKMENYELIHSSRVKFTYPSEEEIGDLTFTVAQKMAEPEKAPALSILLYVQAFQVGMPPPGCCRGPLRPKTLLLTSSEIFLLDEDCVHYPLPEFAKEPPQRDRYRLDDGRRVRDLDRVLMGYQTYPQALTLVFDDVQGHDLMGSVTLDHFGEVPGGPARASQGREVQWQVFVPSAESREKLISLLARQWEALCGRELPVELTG
inactive: [1] 0.044 | [2] -0.02 | [3] 0.036 | [4] 0.044 | [5] -0.044
